Cruzain Triton: cruzain (T. cruzi) inhibition with detergent; P25779; purified cruzain, Z-FR-AMC fluorescence, 0.01% Triton; Potency, µM, inactives show max response, negative = inhibition, actives largely listed as inhibitors; 200,000 compounds, 0.43% hits;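 further: plate controls were neutral wells for no effect and buffer without enzyme for full effect; nearly all actives have a fitted effect of over 40% in size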
Target sequence (P25779 123-467 limits assumed): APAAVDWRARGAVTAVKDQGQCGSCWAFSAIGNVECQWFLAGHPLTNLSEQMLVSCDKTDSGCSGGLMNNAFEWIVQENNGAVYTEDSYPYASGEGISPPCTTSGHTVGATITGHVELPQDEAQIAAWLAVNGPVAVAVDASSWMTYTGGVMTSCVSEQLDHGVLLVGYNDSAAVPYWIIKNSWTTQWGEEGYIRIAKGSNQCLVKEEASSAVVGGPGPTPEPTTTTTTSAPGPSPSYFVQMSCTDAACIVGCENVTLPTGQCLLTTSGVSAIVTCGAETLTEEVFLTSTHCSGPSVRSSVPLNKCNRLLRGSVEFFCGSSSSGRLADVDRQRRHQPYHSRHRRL
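Steps: dispense cruzain (1.5 nM final) in acetate buffer pH 5.5 with DTT and 0.01% Triton X-100; pin-transfer compounds; incubate 15 min RT; add Z-FR-AMC (2 uM final); read fluorescence every 30 s, using the 60 s intensity change.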
Cruzain noTriton: cruzain (T. cruzi) inhibition without detergent. P25779. 200,000 compounds, 2.3% hits. purified cruzain, Z-FR-AMC fluorescence, no detergent. Potency, µM, for inactives: max response, negative = inhibition, most hits filed as inhibitors. AID 1476;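 further: plate controls were enzyme without inhibitor for no effect and buffer without enzyme for full effect; nearly all actives have a fitted effect of over 40% in size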
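Detergent-free condition (0.00005% Triton X-100) in acetate buffer pH 5.5 with DTT. 1.5 nM enzyme and compound were pre-mixed 15 min, then 2 uM Z-FR-AMC substrate added; reaction progress from fluorescence change between first and third reads (60 s).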
Active calls of the source: *. Most compounds without a hit are left out; they make up all but 2.4% or so of the library. The call rests on the fitted dose curve; in most records, active means well fitted curve in the direction sought with a large enough effect; inconclusive means small, poorly fitted or top-dose-only effect, or another doubt; inactive means no such curve, though single readings can be large; an effect the other way counts as inactive or inconclusive. Potency means the concentration at half of the fitted maximal effect.

Results for O=C(Nc1ccc(F)c(F)c1)C1CCCN1S(=O)(=O)c1cccc2nsnc12 (stereo not given) ?
Cruzain Triton: -1%; Cruzain noTriton: -2%

Results for Oc1nc(Nc2ccc(Cl)cc2Cl)sc1/C=C1\C=Nc2ccccc21 ?
Cruzain Triton: -6%; Cruzain noTriton: 25µM*

Results for O=C(OC1Cc2c(O)cc(O)cc2OC1c1cc(O)c(O)c(O)c1)c1cc(O)c(O)c(O)c1 (stereo not given) ?
Cruzain Triton: -7%; Cruzain noTriton: -16%

What do the screens show for `CCC(C)c1ccc2oc(-c3ccc(NC(=O)c4ncn[nH]4)cc3)nc2c1` (stereo not given)?
Cruzain Triton: -10%; Cruzain noTriton: 4µM*

Results for CCCCc1ccc(NC(=O)c2ccc3c(c2)CCN3S(=O)(=O)c2ccccc2)cc1 ?
Cruzain Triton: -2%; Cruzain noTriton: inconclusive

Results for CCOC(=O)c1ccc(NC(=O)c2ccc(NC(=O)c3ccccc3)cc2)cc1 ?
Cruzain Triton: 5%; Cruzain noTriton: -16%

What do the screens show for `COc1ccc2c(c1)N(CC[C@H]1CCCCN1C)c1ccccc1S2`?
Cruzain Triton: -2%; Cruzain noTriton: -4%

What do the screens show for `CCOc1ccc(N=C2NC(=O)S/C2=C\c2ccc(Cl)cc2)cc1`?
Cruzain Triton: -2%; Cruzain noTriton: 4µM*

Results for O=c1[nH]c(=O)n(CCc2ccc(F)cc2)c(O)c1C=NCc1ccc2c(c1)OCO2 ?
Cruzain Triton: 13µM*; Cruzain noTriton: inconclusive

What do the screens show for `Cc1c(NC(=O)C(C)OC(=O)c2cccs2)c(=O)n(-c2ccccc2)n1C` (stereo not given)?
Cruzain Triton: -1%; Cruzain noTriton: -7%

Results for COc1ccc(Oc2ncc3nc(C)c(=O)n(Cc4cccs4)c3n2)cc1 ?
Cruzain Triton: -6%; Cruzain noTriton: 13%

Results for CCOC(=O)c1c(C)c(-c2ccccc2)n(CC(=O)NCCc2ccc(C)cc2)c1C ?
Cruzain Triton: 0%; Cruzain noTriton: -3%

What do the screens show for `COc1ccccc1-c1cncnc1NCc1cnc(C)cn1`?
Cruzain Triton: 8%; Cruzain noTriton: -8%

How did COc1cccc(-c2nc3c(c(SCc4ccccc4)n2)Cc2c(CO)cnc(C)c2O3)c1 do in these assays?
Cruzain Triton: -4%; Cruzain noTriton: 8%

What do the screens show for `Clc1cccc(CSc2ccc(-c3cccs3)nn2)c1`?
Cruzain Triton: -3%; Cruzain noTriton: -6%

What do the screens show for `COc1ccc(CCn2c(C)cc(C(=O)CSc3nnc(N)s3)c2C)cc1`?
Cruzain Triton: -3%; Cruzain noTriton: inconclusive

What do the screens show for `COc1ccccc1-n1c(SCC(=O)Nc2nnc(C)s2)nc2c(c1=O)SCC2`?
Cruzain Triton: 22µM*; Cruzain noTriton: -5%

Results for Cc1ccc(-n2nc3c(=O)n(CCCC(=O)NC(C)c4ccccc4)nc(C)c3c2C)cc1 (stereo not given) ?
Cruzain Triton: -1%; Cruzain noTriton: -12%

Results for CCOC(=O)c1cc(-c2ccccc2)n(-c2cccc(C(=O)Nc3ccc(F)c(F)c3)c2)c1C ?
Cruzain Triton: 1%; Cruzain noTriton: 20µM*

How did Cc1cc(C)cc(OCC(=O)Nc2ccc(N3CCCC3)cc2)c1 do in these assays?
Cruzain Triton: inconclusive; Cruzain noTriton: 4µM*

How did Cc1cc(/C=N/Nc2ccc([N+](=O)[O-])cn2)c(C)n1-c1ccccc1 do in these assays?
Cruzain Triton: -2%; Cruzain noTriton: 4µM*

How did COc1ccccc1C(=O)c1c(N)c(-c2nc(-c3ccccc3)cs2)c2ccccn12 do in these assays?
Cruzain Triton: -5%; Cruzain noTriton: 10µM*

How did Cc1ccccc1Nc1oc(-c2ccccc2)nc1-c1ccccc1F do in these assays?
Cruzain Triton: -2%; Cruzain noTriton: -12%

Results for COc1cccc(/C=c2\s/c(=C/C(=O)c3ccc(C)cc3)[nH]c2=O)c1OC ?
Cruzain Triton: -2%; Cruzain noTriton: -20%

What do the screens show for `CCc1ccc(NC(=O)C(=O)NCC(c2ccc3c(c2)OCO3)N2CCN(C)CC2)cc1` (stereo not given)?
Cruzain Triton: -1%; Cruzain noTriton: -17%

How did C=CCSc1nc2sc(-c3ccccc3)cc2c(=O)n1N do in these assays?
Cruzain Triton: -5%; Cruzain noTriton: 32µM*

Results for Cc1ccc(NC(=O)C2CC(=O)N/C(=N/N=C/c3ccco3)S2)cc1 (stereo not given) ?
Cruzain Triton: -2%; Cruzain noTriton: inconclusive

How did COc1ccc2c(c1)Cc1sc(NC(=O)c3cccc(Br)c3)nc1-2 do in these assays?
Cruzain Triton: -2%; Cruzain noTriton: inconclusive

Results for O=C(CSc1ccc(Cl)cc1)Nc1ccc(NC(=O)c2ccco2)cc1 ?
Cruzain Triton: 4%; Cruzain noTriton: 10µM*

Results for CCCOc1ccc(C(=O)NC(=S)Nc2nc3ccccc3s2)cc1 ?
Cruzain Triton: 2%; Cruzain noTriton: inconclusive

How did CC(=O)O[C@H]1CC[C@@]2(C)C(=CC[C@@H]3[C@H]4CC[C@@H]([C@H](C)C(=O)O)[C@]4(C)CC[C@H]32)C1 do in these assays?
Cruzain Triton: 2%; Cruzain noTriton: -4%

What do the screens show for `CN(C)c1ccc(NC(=S)NC(=O)/C=C/c2ccc(Cl)cc2)cc1`?
Cruzain Triton: 5%; Cruzain noTriton: 5µM*

What do the screens show for `O=C(c1cccc(Cl)c1)n1nc(-c2ccco2)nc1NCc1cccs1`?
Cruzain Triton: -4%; Cruzain noTriton: -16%

What do the screens show for `O=C(CCS(=O)(=O)c1ccc(Br)s1)Nc1c(F)cccc1F`?
Cruzain Triton: 0%; Cruzain noTriton: -5%

How did C=CCNS(=O)(=O)c1ncnc2nc[nH]c12 do in these assays?
Cruzain Triton: -2%; Cruzain noTriton: -5%

Results for O=C(O)CSc1n[nH]c(=O)[nH]c1=O ?
Cruzain Triton: 6%; Cruzain noTriton: 1%

How did COc1ccc(NC(C)C(=O)N/N=C/c2ccccc2OCc2cccc(Br)c2)cc1 (stereo not given) do in these assays?
Cruzain Triton: -5%; Cruzain noTriton: inconclusive

Results for CCN(CC)c1ccc(/C=N/Nc2nc3ccccc3[nH]2)cc1 ?
Cruzain Triton: -10%; Cruzain noTriton: inconclusive

How did COc1ccccc1NC(=O)Cn1c(=O)c(CNc2ccc(C)cc2)cc2cc3c(cc21)OCCO3 do in these assays?
Cruzain Triton: -4%; Cruzain noTriton: inconclusive

What do the screens show for `CC1=C(C(=O)OC2CCCC2)C(c2cccc(Cl)c2Cl)CC(=O)N1` (stereo not given)?
Cruzain Triton: -11%; Cruzain noTriton: -12%

Results for O=S(=O)(c1ccc(N2CCC(c3ccc(Cl)cc3)=N2)cc1)N(CCO)CCO ?
Cruzain Triton: 4%; Cruzain noTriton: inconclusive

Results for Cc1cccc(Nc2nnc(SCC(=O)Nc3cccc(S(=O)(=O)N4CCCCC4)c3)s2)c1 ?
Cruzain Triton: -3%; Cruzain noTriton: 13µM*

How did O=C(CN1C(=O)C2CC=CCC2C1=O)Nc1nnc(SCc2ccc(Cl)cc2)s1 (stereo not given) do in these assays?
Cruzain Triton: -3%; Cruzain noTriton: -20%

How did CC(=O)c1nn(-c2ccc(Br)cc2)cc1C(=O)c1ccccc1 do in these assays?
Cruzain Triton: -1%; Cruzain noTriton: inconclusive

Screening data (PubChem)
